Sampled rows, rich in hits. Any-hit rate of the full collection: about 3.3%.
Vaccinia mCherry = inhibitors of vaccinia virus infection (mCherry reporter signal); 0.63% of 310,000 active; Vaccinia virus mCherry reporter infection, fluorescence; Potency, µM (titrated, usually from 36.5 µM), usual class: inhibitors; AID 720579; calls by dose curve; tested in A549 cells; also: nearly all actives have a fitted effect of over 35% in size
HCV inhibitor = inhibitors of hepatitis C virus infection. Huh7.5.1 HCVcc-Cre infection, luciferase reporter, 44 h. Potency, µM (series often up to 41.8 µM), hits mostly inhibitors. 3.4% of 340,000 active. AID 651820; active = well fitted inhibition curve with a large enough effect; inconclusive = small, poorly fitted or top-dose-only effect, or another doubt; inactive = no such curve, though single readings can be large or run the other way
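Infectious HCV cell culture screen: compound-treated cells (1,000/well, pre-plated 4 h) are infected with HCVcc-Cre at roughly 0.5 moi and grown 44 h. Infection is quantified by luciferase signal after 15 min substrate incubation at room temperature.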
Vaccinia Venus = inhibitors of vaccinia virus (Venus reporter). Vaccinia virus Venus reporter expression, fluorescence. Potency, µM (doses to about 36.5 µM), actives largely listed as inhibitors. 0.46% of 330,000 active. AID 720580; calls by dose curve; tested in A549 cells; also: nearly all actives have a fitted effect of over 30% in size
Large screens that a line does not name were inactive.

COc1ccc(/C(C)=N/NC2=NCCN2)cc1Cl	none
Cc1ccc(N(CC(=O)Nc2ccc(C)c(Cl)c2)S(=O)(=O)c2cccs2)cc1	none (no result: HCV inhibitor)
CCc1nc2sc3c(N4CCCCC4)ncnc3c2c2c1CCCC2	none (no result: HCV inhibitor)
CCOc1ccc(NS(=O)(=O)c2ccc3[nH]cc(C(=O)N4CCCC4)c(=O)c3c2)cc1	none (no result: HCV inhibitor)
CC(=O)N1CCc2c(sc(NC(=O)Cc3ccc(C)cc3C)c2C#N)C1	none
Cc1ccc(C)c(NC(=O)Cc2nc(CNCC(C)C)cs2)c1	none
O=C(NCc1ccccc1)C(c1ccc(-c2ccccc2)cc1)N1CCN(C(=O)C2CCCO2)CC1 (stereo not drawn)	Vaccinia mCherry 2.82µM, Vaccinia Venus inconclusive (no result: HCV inhibitor)
Fc1ccc(-[n+]2nc(Nc3ccccc3)sc2-c2c3ccccc3cc3ccccc23)cc1	Vaccinia Venus inconclusive
